Only some compounds are listed: those with a hit (about 9.5% of all), similar ones and a draw of the others.
Pf growth 48h: Primary qHTS for delayed death inhibitors of the malarial parasite plastid, 48 hour incubation; Potency, µM (highest dose often 28.7 µM), for inactives: at the top dose activity change, negative = inhibition, actives largely listed as inhibitors; 310,000 compounds, 5.9% hits; P. falciparum luciferase growth in erythrocytes, 48 h; further: on the % scale 0 is the no-effect control and ±100 the full control effect
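Luciferase-expressing parasites in RBCs, 2% Hct / 0.1% parasitemia final; RPMI 1640 + 0.5% Albumax; 37 C, 5% CO2, one generation; luminescence read-out, lower signal = inhibition.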
RE007 growth inh: qHTS Assay for Inhibitors of the HIV-1 protein Vpr | AID 651644, 2012 | Potency, µM (titrated, usually from 92.2 µM), without a hit: at the top dose activity change, negative = less growth, actives largely listed as inhibitors | 360,000 compounds, 0.21% hits | S. pombe RE007 Vpr strain, BacTiter-Glo ATP luminescence, 24 h; active means well fitted falling curve with a large enough effect; inconclusive means small, poorly fitted or top-dose-only effect; inactive means no such curve, though single readings can be large or run the other way; further: on the % scale 0 is the no-effect control and ±100 the full control effect; nearly all actives have a fitted effect of over 50% in size
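Fission yeast strain RE007, carrying one chromosomally integrated HIV-1 vpr copy, was seeded at OD 0.01 in PMG+AL medium with 23 nL pinned compound. After 24 h at 30 °C and 99% humidity, viability was read by BacTiter-Glo luminescence.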
Pf growth 96h: Primary qHTS for delayed death inhibitors of the malarial parasite plastid, 96 hour incubation. 320,000 compounds, 6.9% hits. Potency, µM (top dose mostly 28.7 µM), without a hit: at the highest dose activity change, negative = inhibition, usual class: inhibitors. P. falciparum luciferase reporter growth, 96 h; further: on the % scale 0 is the no-effect control and ±100 the full control effect
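Compounds incubated with erythrocytes infected by luciferase-expressing P. falciparum (2% hematocrit, 0.05% parasitemia final) for 96 hours, 37 C in 5% CO2. Growth inhibition scored as decreased luciferase luminescence.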
SARS PLpro yeast: qHTS of Yeast-based Assay for SARS-CoV PLP | 330,000 compounds, 0.19% hits | Potency, µM (highest dose often 32.9 µM), inactives show at the top dose activity, positive = growth rescue, usual class: activators | S. cerevisiae expressing SARS-CoV PLpro, growth rescue | AID 485353, 2010; calls by dose curve; further: 0% is about no effect; nearly all actives have a fitted effect of over 55% in size
NS1 inh: qHTS Assay for Inhibitors of Influenza NS1 Protein Function. AID 2326, 2010. Potency, µM (series often up to 46.1 µM), inactives show at the highest dose activity, positive = more growth. 270,000 compounds, 0.4% hits; calls by dose curve; further: actives are rising curves; nearly all actives have a fitted effect of over 50% in size
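Growth recovery, yeast-based: influenza A NS1 expressed in S. cerevisiae causes slow growth, and suppressors are detected by OD600. The parent strain without NS1 is used as positive control.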
Active calls of the source: *; ? = inconclusive; nt = no result given. Unless noted, the call rests on the fitted dose curve; in most records, active means well fitted inhibition curve with a large enough effect; inconclusive means small, poorly fitted or top-dose-only effect, or another doubt; inactive means no such curve, though single readings can be large or run the other way. Potency means the concentration at half of the fitted maximal effect.

SMILES	Pf growth 48h	RE007 growth inh	Pf growth 96h	SARS PLpro yeast	NS1 inh
O=C(Nc1cccc(Cl)c1)Nc1cc(S(=O)(=O)N2CCCCC2)ccc1Cl	?	-22.4%	2.94µM*	-10.9%	21.6%
O=C(/C=C/[C@H]1O[C@@H](n2cnc3c(NC(=O)c4ccccc4)ncnc32)[C@H](O)[C@@H]1O)NCc1cccs1	nt	5.3%	nt	nt	nt
COc1ccc(NC(=O)C2CCN(S(=O)(=O)c3ccc(OC)c(OC)c3)CC2)cc1	nt	-20.2%	?	-4.4%	-5.9%
Clc1ccc2c(N/N=C/c3ccccc3Br)ccnc2c1	0.657µM*	-1.4%	0.522µM*	-87.2%	-13.9%
CCc1cccc(C)c1NC(=O)COC(=O)C1CCN(S(=O)(=O)c2ccccc2)CC1	-14.4%	6.8%	0.0%	-6.3%	nt
COC(=O)Nc1sc2c(c1C(=O)NCc1ccco1)CCCC2	-16.6%	3.9%	?	0.9%	4.4%
C[C@@H](NC(=O)C1(N)CCCC1)C(=O)O	nt	nt	nt	nt	-2.8%
O=c1[nH]c(C2CCCN(S(=O)(=O)c3ccccc3)C2)nc2c1nnn2Cc1ccccc1 (stereo not given)	10.4µM*	-20.7%	-39.9%	0.0%	-3.6%
Cc1cc(C)c(C)c(S(=O)(=O)N2CCN(CC(=O)c3c(N)n(Cc4ccccc4)c(=O)n(C)c3=O)CC2)c1C	5.86µM*	-14.5%	?	2.8%	-20.8%
Cc1ccc(/C=N/NC(=O)c2cc(-c3ccncc3)nc3ccccc23)o1	4.7%	-3.8%	-12.0%	-5.8%	-7.0%
CC1(C)COC(Cc2ccccc2)=N1	nt	-13.1%	nt	nt	nt
CCC(C)(C)NC(=O)C(c1ccc(C)cc1)N(Cc1cccs1)C(=O)c1ccc2c(c1)OCCO2 (stereo not given)	?	-14.9%	11.7µM*	-6.8%	-43.5%
CCc1nccn1S(=O)(=O)c1ccc(Br)cc1Br	24.0%	27.5%	0.928µM*	-3.4%	-7.4%
O=c1[nH]c(NCc2ccccc2)nc2c1CCCC2	13.1µM*	-10.6%	8.28µM*	-8.1%	-5.8%
Cc1ccc2cc3cc(C(=O)NCc4ccc5c(c4)OCO5)oc3nc2c1	0.1%	1.4%	3.7µM*	0.5%	9.0%
CCN(c1ccccc1)S(=O)(=O)c1ccc(NC(=O)c2ccco2)cc1	10.4µM*	0.7%	40.5%	-0.2%	-9.3%
O=C(c1ccco1)N1CCN(CC(=O)N2CCCc3c2c(=O)oc2ccc(O)cc32)CC1	-1.1%	16.9%	13.8%	2.0%	-28.1%
O=C1CCC(C(=O)N2CCSCC2)CN1Cc1cccc(C(F)(F)F)c1 (stereo not given)	24.5%	-13.6%	?	-4.9%	-3.4%
O=C1[C@@H]2[C@H](C(=O)N1CC(O)COCc1ccccc1)C1C=C[C@H]2C1 (stereo not given in full)	nt	3.8%	nt	nt	nt
FC(F)(F)c1cccnc1Oc1ccc(C2=NCCS2)cc1	?	-5.6%	2.62µM*	0.2%	-2.5%
Cc1cc(N2CCC(C(=O)N3CCN(c4cccc(C)c4C)CC3)CC2)n2ncnc2n1	2.33µM*	10.3%	nt	2.7%	-14.4%
CCCOc1ccc(-c2nc(C#N)c(N3CCN(CC)CC3)o2)cc1	?	-11.1%	10.4µM*	-3.7%	0.2%
CC1Nc2ncnc(N3CCN(c4ccccc4)CC3)c2N(Cc2ccccc2)C1=O (stereo not given)	?	-6.6%	?	-0.3%	nt
Cc1cc(S(=O)(=O)c2ccc(Cl)cc2)nc(S(=O)(=O)c2ccc(Cl)cc2)c1C#N	nt	19.9%	nt	nt	nt
CC12CCC(=O)N1C(C(=O)N1CCN(S(=O)(=O)c3ccc(Br)cc3Cl)CC1)CS2 (stereo not given)	?	9.8%	?	-1.4%	nt
CN(CC(=O)NC(=O)NC1CCCCC1)CC(=O)Nc1ccc(OC(F)(F)F)cc1	5.22µM*	4.2%	?	-3.6%	nt
COc1cc2c(cc1OC)CN(C1CCC(C)CC1)CC2 (stereo not given)	?	-14.9%	?	4.8%	-3.0%

Screens: PubChem, National Center for Advancing Translational Sciences (NCATS)
